# Measured values: article PMC7862700, “An all-to-all approach to the identification of sequence-specific readers for epigenetic DNA modifications on cytosine”
# Experiments:
# Test in all cases: DAPPL (digital affinity profiling via proximity ligation, sequencing); 10 mM Tris-HCl pH 7.5, 50 mM NaCl, 1 mM DTT, 4% glycerol, room temperature, 30 min; GST-TFs on glutathione beads, 16-mer random dsDNA library, 0.1% formaldehyde crosslink after washing; high values mean tight binding
# Conditions in all cases: protein: recombinant; tags: N-terminal GST; dsDNA, one strand shown
# FLI1 = molecular target: T1, FLI1 (Homo sapiens, UniProt Q01543 1-452)
# T1 sequence: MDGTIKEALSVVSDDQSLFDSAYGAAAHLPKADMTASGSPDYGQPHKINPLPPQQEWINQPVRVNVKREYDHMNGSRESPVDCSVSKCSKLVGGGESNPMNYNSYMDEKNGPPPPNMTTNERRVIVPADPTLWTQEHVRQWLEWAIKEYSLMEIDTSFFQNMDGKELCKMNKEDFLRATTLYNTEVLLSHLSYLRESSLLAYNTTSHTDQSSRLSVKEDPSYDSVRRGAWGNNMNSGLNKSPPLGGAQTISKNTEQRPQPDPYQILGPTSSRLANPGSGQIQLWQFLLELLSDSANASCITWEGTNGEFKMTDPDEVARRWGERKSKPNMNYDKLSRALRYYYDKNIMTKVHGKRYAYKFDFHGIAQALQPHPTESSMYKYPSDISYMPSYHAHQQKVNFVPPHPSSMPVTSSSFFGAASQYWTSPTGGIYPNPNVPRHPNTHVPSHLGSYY
# Summary of the method: (§1)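 Human transcription factors carrying a GST fusion were produced in yeast, bound to glutathione beads, tagged with DNA barcodes and pooled together with a tag-only sample. Each pool was held with 200 nmole of a random double-stranded 16-mer DNA library in Tris/NaCl/DTT/glycerol buffer for 30 min at room temperature, then washed, crosslinked in 0.1% formaldehyde, proximity-ligated with BsaI/T4 ligase (1 h, 37 °C), PCR-amplified and sequenced on an Illumina NextSeq500. Binding signal is the read frequency of each hexamer for a given factor divided by its frequency in the tag-only sample.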
# ELK1 = molecular target: T2, ELK1 (Homo sapiens, UniProt P19419 1-428)
# T2 sequence: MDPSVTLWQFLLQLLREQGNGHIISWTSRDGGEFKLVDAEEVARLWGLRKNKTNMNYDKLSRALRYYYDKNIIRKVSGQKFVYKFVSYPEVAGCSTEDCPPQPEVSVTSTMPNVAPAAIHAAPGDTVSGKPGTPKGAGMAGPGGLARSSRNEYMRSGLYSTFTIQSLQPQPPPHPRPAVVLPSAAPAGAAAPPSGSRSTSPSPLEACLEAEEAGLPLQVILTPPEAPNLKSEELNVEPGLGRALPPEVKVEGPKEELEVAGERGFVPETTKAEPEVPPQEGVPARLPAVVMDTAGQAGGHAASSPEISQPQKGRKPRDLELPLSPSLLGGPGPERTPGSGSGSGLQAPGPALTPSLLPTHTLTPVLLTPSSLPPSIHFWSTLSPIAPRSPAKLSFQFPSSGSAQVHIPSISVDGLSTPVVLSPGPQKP
# Summary of the method: as §1
# GABPA = molecular target: T3, GABPA (Homo sapiens, UniProt Q06546 1-454)
# T3 sequence: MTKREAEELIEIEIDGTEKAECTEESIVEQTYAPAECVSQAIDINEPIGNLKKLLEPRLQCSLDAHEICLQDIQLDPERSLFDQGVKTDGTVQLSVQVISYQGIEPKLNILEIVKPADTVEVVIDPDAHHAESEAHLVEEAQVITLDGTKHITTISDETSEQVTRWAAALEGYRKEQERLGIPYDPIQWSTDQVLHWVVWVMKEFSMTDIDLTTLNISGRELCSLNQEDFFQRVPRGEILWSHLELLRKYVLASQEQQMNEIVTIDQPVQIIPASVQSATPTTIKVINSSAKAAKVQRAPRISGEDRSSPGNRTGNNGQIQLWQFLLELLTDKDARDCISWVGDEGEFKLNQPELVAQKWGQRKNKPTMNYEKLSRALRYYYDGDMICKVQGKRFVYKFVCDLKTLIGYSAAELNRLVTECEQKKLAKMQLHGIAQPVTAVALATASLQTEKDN
# Summary of the method: as §1
# ERG = molecular target: T4, ERG (Homo sapiens, UniProt P11308 1-479)
# T4 sequence: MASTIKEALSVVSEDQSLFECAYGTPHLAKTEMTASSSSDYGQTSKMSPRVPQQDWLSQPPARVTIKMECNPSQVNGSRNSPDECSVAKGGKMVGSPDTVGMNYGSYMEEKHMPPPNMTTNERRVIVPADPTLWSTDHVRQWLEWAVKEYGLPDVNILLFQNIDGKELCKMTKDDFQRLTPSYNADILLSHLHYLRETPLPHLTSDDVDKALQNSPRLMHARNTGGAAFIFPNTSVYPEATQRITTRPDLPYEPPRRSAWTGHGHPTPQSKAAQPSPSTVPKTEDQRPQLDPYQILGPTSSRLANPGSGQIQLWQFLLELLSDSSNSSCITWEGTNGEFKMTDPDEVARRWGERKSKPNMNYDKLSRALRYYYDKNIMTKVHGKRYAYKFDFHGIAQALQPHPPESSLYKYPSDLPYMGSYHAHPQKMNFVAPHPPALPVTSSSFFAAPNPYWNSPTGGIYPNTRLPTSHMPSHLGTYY
# Summary of the method: as §1
# ELF1 = ELF1 (Homo sapiens, UniProt P32519 1-619)
# Sequence of ELF1 (P32519 whole entry): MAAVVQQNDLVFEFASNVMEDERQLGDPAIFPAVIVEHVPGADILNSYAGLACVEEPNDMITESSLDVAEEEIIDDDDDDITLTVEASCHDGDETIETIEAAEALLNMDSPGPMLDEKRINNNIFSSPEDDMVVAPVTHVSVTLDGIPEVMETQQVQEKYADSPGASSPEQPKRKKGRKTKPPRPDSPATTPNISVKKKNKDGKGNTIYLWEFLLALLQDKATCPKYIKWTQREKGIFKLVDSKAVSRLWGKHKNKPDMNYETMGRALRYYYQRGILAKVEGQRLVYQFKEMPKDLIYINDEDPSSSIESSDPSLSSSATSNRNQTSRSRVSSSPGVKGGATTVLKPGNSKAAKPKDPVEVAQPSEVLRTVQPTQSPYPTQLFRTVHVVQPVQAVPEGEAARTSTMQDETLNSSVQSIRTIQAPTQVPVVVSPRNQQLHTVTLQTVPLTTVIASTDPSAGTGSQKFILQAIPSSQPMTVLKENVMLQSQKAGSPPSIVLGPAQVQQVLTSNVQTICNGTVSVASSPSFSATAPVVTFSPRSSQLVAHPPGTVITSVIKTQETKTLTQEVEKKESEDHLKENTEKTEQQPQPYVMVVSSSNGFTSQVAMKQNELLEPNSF
# Summary of the method: as §1
# EHF = molecular target: T5, EHF (Homo sapiens, UniProt Q9NZC4 1-300)
# T5 sequence: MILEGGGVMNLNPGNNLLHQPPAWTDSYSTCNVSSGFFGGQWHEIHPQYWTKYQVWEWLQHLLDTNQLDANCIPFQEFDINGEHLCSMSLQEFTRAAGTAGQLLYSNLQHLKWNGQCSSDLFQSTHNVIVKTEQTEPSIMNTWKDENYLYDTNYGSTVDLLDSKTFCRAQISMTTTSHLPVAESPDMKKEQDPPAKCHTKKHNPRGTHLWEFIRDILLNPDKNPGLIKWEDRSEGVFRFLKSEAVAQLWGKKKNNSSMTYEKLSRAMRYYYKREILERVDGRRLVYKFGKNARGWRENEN
# Summary of the method: as §1
# SPI1 = SPI1 (Homo sapiens, UniProt P17947 1-270)
# Summary of the method: as §1
# SPIB = SPIB (Homo sapiens, UniProt Q01892 1-262)
# Sequence of SPIB (Q01892 whole entry): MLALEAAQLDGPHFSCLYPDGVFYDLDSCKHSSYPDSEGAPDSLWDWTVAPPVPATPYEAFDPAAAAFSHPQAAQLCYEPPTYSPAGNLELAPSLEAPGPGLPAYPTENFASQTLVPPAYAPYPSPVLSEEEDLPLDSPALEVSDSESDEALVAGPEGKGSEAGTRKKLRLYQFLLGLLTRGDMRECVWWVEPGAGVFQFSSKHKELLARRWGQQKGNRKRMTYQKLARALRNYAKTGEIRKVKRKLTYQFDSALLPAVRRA
# Summary of the method: as §1
# FEV = molecular target: T6, FEV (Homo sapiens, UniProt Q99581 1-238)
# T6 sequence: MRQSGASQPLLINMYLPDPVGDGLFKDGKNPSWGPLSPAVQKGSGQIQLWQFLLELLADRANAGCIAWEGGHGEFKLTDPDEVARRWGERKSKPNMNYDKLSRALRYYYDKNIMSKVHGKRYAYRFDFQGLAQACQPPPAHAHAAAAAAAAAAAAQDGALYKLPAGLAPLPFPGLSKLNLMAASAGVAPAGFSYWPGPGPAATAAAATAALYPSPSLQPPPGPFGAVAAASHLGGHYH
# Summary of the method: as §1
# ETV5 = ETV5 (Homo sapiens, UniProt P41161 1-510)
# Sequence of ETV5 (P41161 whole entry): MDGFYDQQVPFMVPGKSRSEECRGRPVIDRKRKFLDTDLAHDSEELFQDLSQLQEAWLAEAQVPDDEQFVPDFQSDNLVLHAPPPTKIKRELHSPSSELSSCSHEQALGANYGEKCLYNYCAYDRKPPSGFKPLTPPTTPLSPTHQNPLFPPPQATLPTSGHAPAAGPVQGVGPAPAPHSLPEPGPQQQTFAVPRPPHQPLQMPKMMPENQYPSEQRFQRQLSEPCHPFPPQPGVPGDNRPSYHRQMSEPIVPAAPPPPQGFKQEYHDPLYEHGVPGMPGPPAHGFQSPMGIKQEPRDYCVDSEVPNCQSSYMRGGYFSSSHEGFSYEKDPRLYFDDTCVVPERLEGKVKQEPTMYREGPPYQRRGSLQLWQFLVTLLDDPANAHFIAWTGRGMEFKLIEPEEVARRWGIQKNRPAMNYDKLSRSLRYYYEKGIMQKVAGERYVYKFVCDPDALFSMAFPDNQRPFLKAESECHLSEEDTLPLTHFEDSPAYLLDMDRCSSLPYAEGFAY
# Summary of the method: as §1
# SPIC = molecular target: T7, SPIC (Homo sapiens, UniProt Q8N5J4 1-248)
# T7 sequence: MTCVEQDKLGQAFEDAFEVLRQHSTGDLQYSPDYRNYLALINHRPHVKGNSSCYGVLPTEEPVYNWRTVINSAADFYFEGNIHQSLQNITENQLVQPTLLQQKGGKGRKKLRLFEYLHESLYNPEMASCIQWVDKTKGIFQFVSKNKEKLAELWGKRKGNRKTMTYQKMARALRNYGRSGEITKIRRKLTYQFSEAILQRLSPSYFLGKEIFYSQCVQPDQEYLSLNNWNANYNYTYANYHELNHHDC
# Summary of the method: as §1
# ELF4 = ELF4 (Homo sapiens, UniProt Q99607 1-663)
# Sequence of ELF4 (Q99607 whole entry): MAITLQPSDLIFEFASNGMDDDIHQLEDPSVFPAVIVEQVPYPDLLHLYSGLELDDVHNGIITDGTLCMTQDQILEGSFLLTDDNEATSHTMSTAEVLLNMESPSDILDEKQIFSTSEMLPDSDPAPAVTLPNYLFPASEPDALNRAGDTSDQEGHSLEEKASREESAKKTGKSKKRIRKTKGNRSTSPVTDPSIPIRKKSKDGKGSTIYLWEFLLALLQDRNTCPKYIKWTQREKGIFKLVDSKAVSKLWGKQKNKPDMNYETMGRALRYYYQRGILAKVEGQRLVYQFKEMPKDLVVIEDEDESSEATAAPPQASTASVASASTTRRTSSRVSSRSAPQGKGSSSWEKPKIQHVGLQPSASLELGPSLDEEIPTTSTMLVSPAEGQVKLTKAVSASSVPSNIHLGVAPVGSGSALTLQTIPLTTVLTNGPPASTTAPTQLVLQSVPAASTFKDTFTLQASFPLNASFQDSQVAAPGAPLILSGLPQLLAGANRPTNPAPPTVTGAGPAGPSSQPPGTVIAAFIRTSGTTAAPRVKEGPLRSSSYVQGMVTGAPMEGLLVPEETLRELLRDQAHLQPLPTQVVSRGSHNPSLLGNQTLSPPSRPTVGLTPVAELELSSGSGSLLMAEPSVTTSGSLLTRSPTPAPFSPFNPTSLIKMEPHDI
# Summary of the method: as §1
# ELK4 = molecular target: T8, ELK4 (Homo sapiens, UniProt P28324-2 1-405)
# T8 sequence: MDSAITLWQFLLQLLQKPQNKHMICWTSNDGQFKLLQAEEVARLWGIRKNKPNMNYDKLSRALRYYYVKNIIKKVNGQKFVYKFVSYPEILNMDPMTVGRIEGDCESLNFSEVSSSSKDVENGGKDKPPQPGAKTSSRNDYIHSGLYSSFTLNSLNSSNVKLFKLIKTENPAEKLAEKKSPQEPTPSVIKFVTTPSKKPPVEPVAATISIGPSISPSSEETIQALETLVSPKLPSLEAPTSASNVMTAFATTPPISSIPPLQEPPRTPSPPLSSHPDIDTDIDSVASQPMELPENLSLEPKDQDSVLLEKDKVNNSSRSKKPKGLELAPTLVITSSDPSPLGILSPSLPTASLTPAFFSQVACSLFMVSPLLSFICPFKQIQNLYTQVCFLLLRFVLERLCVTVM
# Summary of the method: as §1
# ETV2 = molecular target: T9, ETV2 (Homo sapiens, UniProt O00321 1-342)
# T9 sequence: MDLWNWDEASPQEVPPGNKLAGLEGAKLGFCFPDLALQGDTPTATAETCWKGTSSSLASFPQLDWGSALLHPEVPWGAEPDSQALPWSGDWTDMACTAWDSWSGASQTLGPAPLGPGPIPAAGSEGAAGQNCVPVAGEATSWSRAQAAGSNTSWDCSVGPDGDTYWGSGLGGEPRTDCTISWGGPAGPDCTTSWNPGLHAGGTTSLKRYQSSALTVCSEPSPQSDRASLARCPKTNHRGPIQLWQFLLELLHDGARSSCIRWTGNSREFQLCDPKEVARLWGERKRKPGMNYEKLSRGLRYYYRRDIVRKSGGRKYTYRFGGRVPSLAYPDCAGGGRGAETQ
# Summary of the method: as §1
# ETV1 = ETV1 (Homo sapiens, UniProt P50549 1-477)
# Sequence of ETV1 (P50549 whole entry): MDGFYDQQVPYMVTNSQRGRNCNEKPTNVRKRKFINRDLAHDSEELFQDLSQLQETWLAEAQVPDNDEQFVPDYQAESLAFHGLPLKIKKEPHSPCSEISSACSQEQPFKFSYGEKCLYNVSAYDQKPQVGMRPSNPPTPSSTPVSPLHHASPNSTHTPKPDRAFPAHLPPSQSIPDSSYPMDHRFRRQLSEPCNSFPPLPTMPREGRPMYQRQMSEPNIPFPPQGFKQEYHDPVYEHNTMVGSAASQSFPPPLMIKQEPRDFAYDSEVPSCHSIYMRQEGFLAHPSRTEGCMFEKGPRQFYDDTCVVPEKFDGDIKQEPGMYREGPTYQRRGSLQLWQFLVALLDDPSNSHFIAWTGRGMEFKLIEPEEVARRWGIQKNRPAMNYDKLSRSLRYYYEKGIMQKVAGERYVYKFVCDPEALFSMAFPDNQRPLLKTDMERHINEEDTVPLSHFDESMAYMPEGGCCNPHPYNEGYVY
# Summary of the method: as §1
# ELK3 = molecular target: T10, ELK3 (Homo sapiens, UniProt P41970 1-407)
# T10 sequence: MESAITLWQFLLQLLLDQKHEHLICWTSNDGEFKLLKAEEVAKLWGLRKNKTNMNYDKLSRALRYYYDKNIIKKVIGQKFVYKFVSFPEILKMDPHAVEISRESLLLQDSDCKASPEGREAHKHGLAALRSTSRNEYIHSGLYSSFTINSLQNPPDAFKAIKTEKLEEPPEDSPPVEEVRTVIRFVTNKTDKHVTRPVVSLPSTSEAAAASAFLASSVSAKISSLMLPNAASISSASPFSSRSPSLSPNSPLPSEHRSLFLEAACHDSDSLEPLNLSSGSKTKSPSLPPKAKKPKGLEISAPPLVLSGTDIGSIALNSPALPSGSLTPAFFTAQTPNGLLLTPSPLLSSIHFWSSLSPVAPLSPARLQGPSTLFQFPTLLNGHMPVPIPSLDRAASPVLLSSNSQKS
# Summary of the method: as §1
Sequence,binding signal (FLI1),binding signal (ELK1),binding signal (GABPA),binding signal (ERG),binding signal (ELF1),binding signal (EHF),binding signal (SPI1),binding signal (SPIB),binding signal (FEV),binding signal (ETV5),binding signal (SPIC),binding signal (ELF4),binding signal (ELK4),binding signal (ETV2),binding signal (ETV1),binding signal (ELK3)
ACGGCC,"1.1 fold enrichment (6-mer frequency, TF over GST control)","1.13 fold enrichment (6-mer frequency, TF over GST control)","1.12 fold enrichment (6-mer frequency, TF over GST control)","1.09 fold enrichment (6-mer frequency, TF over GST control)","1.09 fold enrichment (6-mer frequency, TF over GST control)","1.09 fold enrichment (6-mer frequency, TF over GST control)","1.09 fold enrichment (6-mer frequency, TF over GST control)","1.26 fold enrichment (6-mer frequency, TF over GST control)","1.06 fold enrichment (6-mer frequency, TF over GST control)","1.14 fold enrichment (6-mer frequency, TF over GST control)","1.03 fold enrichment (6-mer frequency, TF over GST control)","1.15 fold enrichment (6-mer frequency, TF over GST control)","1.06 fold enrichment (6-mer frequency, TF over GST control)","1.01 fold enrichment (6-mer frequency, TF over GST control)","1.05 fold enrichment (6-mer frequency, TF over GST control)",
CATGGG,"1.04 fold enrichment (6-mer frequency, TF over GST control)","1.07 fold enrichment (6-mer frequency, TF over GST control)","1.04 fold enrichment (6-mer frequency, TF over GST control)","1.07 fold enrichment (6-mer frequency, TF over GST control)","1.05 fold enrichment (6-mer frequency, TF over GST control)","1.03 fold enrichment (6-mer frequency, TF over GST control)","1.03 fold enrichment (6-mer frequency, TF over GST control)",,,"1.01 fold enrichment (6-mer frequency, TF over GST control)","1.05 fold enrichment (6-mer frequency, TF over GST control)","1 fold enrichment (6-mer frequency, TF over GST control)","1.02 fold enrichment (6-mer frequency, TF over GST control)","1.04 fold enrichment (6-mer frequency, TF over GST control)",,"1.09 fold enrichment (6-mer frequency, TF over GST control)"
